Measured values as given in PubChem BioAssay (NCATS).
Results filed as inconclusive are left out. Calls of active or inactive are those of the source. The call rests on the fitted dose curve; in most records, active means well fitted curve in the direction sought with a large enough effect; inconclusive means small, poorly fitted or top-dose-only effect, or another doubt; inactive means no such curve, though single readings can be large; an effect the other way counts as inactive or inconclusive.

Experiments:
[1] = tested on: CRL-7250; assay: Cytotoxic Profiling of Annotated Libraries Using Quantitative High-Throughput Screening (AID 1296008); details: Five cell lines viability, CellTiter-Glo ATP luminescence, 48-72 h; max response: stronger effect = lower value; further: nearly all actives have a fitted effect of over 60% in size; on max response: on the % scale 0 is the no-effect control and ±100 the full control effect
Method in brief: (§1)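 Compounds were pin-transferred onto cells and incubated 48 or 72 hr at 37 degree Celsius, 95% humidity. CellTiter-Glo was added, plates sat 10 min at room temperature, then ATP-coupled luminescence was imaged as the viability read-out.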

[2] = tested on: HaCat; assay: as above; details: Five cell lines viability, CellTiter-Glo ATP luminescence, 48-72 h; max response: stronger effect = lower value
Method in brief: as §1

[3] = tested on: KB-3-1; assay: as above; details: Five cell lines viability, CellTiter-Glo ATP luminescence, 48-72 h; max response: stronger effect = lower value
Method in brief: as §1

[4] = tested on: NIH3T3; assay: as above; details: Five cell lines viability, CellTiter-Glo ATP luminescence, 48-72 h; max response: stronger effect = lower value
Method in brief: as §1

[5] = tested on: NIH3T3; assay: qHTS assay to identify novel small-molecules to repurpose for Merkel cell carcinoma treatment (AID 1296009); details: MCC and control cell lines, CellTiter-Glo viability, 72 h; at 44.8 µM (top of the series) unless noted; further: nearly all actives have a fitted effect of over 60% in size
Method in brief: (§2)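 Luminescence from CellTiter-Glo, read 10 min after addition at room temperature, reported viability following a 72 hr, 37 degree celsius treatment with NPC or MIPE compounds in titration; values normalized to plate controls.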

[6] = tested on: C33A; assay: Primary qHTS to identify gynecologic anti-cancer compounds using libraries of approved drugs and bioactive compounds (AID 1345084); details: Gynecologic cancer cell panel viability, ATPlite luminescence, 48 h; series mostly up to 57.5 µM; further: on the % scale 0 is the no-effect control and ±100 the full control effect; nearly all actives have a fitted effect of over 55% in size
Method in brief: (§3)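 In this quantitative HTS, cell killing is estimated from loss of ATP-dependent luciferase light. Cells see five compound concentrations over a 48 h exposure.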

[7] = tested on: CAOV3; assay: as above; details: Gynecologic cancer cell panel viability, ATPlite luminescence, 48 h; series mostly up to 57.5 µM
Method in brief: as §3

[8] = tested on: CASKI; assay: as above; details: Gynecologic cancer cell panel viability, ATPlite luminescence, 48 h; series mostly up to 57.5 µM
Method in brief: as §3

[9] = tested on: Es-2; assay: as above; details: Gynecologic cancer cell panel viability, ATPlite luminescence, 48 h; series mostly up to 57.5 µM
Method in brief: as §3

[10] = tested on: HeLa; assay: as above; details: Gynecologic cancer cell panel viability, ATPlite luminescence, 48 h; series mostly up to 57.5 µM
Method in brief: as §3

[11] = tested on: Hek293T; assay: as above; details: Gynecologic cancer cell panel viability, ATPlite luminescence, 48 h, control line for the selectivity index; series mostly up to 57.5 µM
Method in brief: as §3

[12] = tested on: JEG-3; assay: as above; details: Gynecologic cancer cell panel viability, ATPlite luminescence, 48 h; series mostly up to 57.5 µM
Method in brief: as §3

[13] = tested on: OV90; assay: as above; details: Gynecologic cancer cell panel viability, ATPlite luminescence, 48 h; series mostly up to 57.5 µM
Method in brief: as §3

[14] = tested on: PA-1; assay: as above; details: Gynecologic cancer cell panel viability, ATPlite luminescence, 48 h; series mostly up to 57.5 µM
Method in brief: as §3

[15] = tested on: HACAT; assay: qHTS assay to identify novel small-molecules to repurpose for Merkel cell carcinoma treatment (AID 1296009); details: MCC and control cell lines, CellTiter-Glo viability, 72 h; at 44.8 µM (top of the series) unless noted; further: nearly all actives have a fitted effect of over 60% in size
Method in brief: as §2

Cn1cc(CCn2cnc(-c3cnn(C)c3)c2-c2ccc(C#N)cc2)cn1
inactive: max response [1] -0.888% | max response [2] -11.5% | outcome [3] | outcome [4] | outcome [5] | Potency [6] | Potency [7] | outcome [8] | Potency [9] | Potency [10] | Potency [11] | Potency [12] | Potency [13] | Potency [14]

Cc1cc(CNC(=O)c2cc(C(=O)NCc3ccc(F)c(C)c3)ncn2)ccc1F
inactive: max response [1] 4.78% | max response [2] -0.507% | outcome [3] | outcome [4] | outcome [5] | Potency [6] | Potency [7] | outcome [8] | Potency [9] | Potency [10] | Potency [11] | Potency [12] | Potency [13] | Potency [14]

COc1ccc(CC(=O)NCc2ccccc2-c2ccccc2C(=O)NCCc2cccnc2)cc1
inactive: max response [1] -3.16% | outcome [2] | max response [3] -4.64% | outcome [4] | outcome [15] | outcome [5] | Potency [6] | Potency [7] | outcome [8] | Potency [9] | Potency [10] | Potency [11] | Potency [12] | Potency [13] | Potency [14]

CC(C)(CC(=O)N1CCCC1)NCC(=O)N1C[C@@H](F)C[C@H]1C#N
inactive: max response [1] -2.43% | max response [2] -28% | max response [3] 1.01% | outcome [4] | outcome [5] | Potency [6] | Potency [7] | outcome [8] | Potency [9] | Potency [10] | Potency [11] | Potency [12] | Potency [13] | Potency [14]

CC(=O)N[C@H](Cc1c[nH]c2ccccc12)C(=O)OCc1cc(C(F)(F)F)cc(C(F)(F)F)c1
inactive: max response [1] -4.46% | outcome [2] | outcome [3] | outcome [4] | outcome [15] | outcome [5] | Potency [6] | Potency [7] | outcome [8] | Potency [9] | Potency [10] | Potency [11] | Potency [12] | Potency [13] | Potency [14]

CC1=CC23[C@H](C=C(C(=O)O)[C@@H]2COC(=O)[C@]3(O)CO)[C@@H]1C (some centres undefined)
inactive: max response [1] -1.44% | max response [2] -3.69% | max response [3] 5.88% | outcome [4] | outcome [5] | Potency [6] | Potency [7] | outcome [8] | Potency [9] | Potency [10] | Potency [11] | Potency [12] | Potency [13] | Potency [14]

C=CC(C)(O)CCC1C(C)(O)CCC2C(C)(C)CCCC21C (centres undefined)
inactive: max response [1] -9.7% | max response [2] 3.9% | max response [3] 9.64% | outcome [4] | outcome [5] | Potency [6] | Potency [7] | outcome [8] | Potency [9] | Potency [10] | Potency [11] | Potency [12] | Potency [13] | Potency [14]

COc1ccc(/C=C/C(=O)O[C@@H]2[C@@H](OC(C)=O)[C@@H](OC(C)=O)[C@H](O[C@H]3[C@@H]4C=CO[C@@H](O[C@@H]5O[C@H](CO)[C@@H](O)[C@H](O)[C@H]5O)[C@@H]4[C@@]4(CO)O[C@@H]34)O[C@H]2C)cc1
inactive: outcome [1] | max response [2] 0.723% | max response [3] 2.76% | outcome [4] | outcome [5] inactive [at 17.4 µM] | Potency [6] | Potency [7] | outcome [8] | Potency [9] | Potency [10] | Potency [11] | Potency [12] | Potency [13] | Potency [14]

COc1cc(/C=C/C(=O)O[C@H]2[C@H](O)[C@@H](CO)O[C@@]2(CO)O[C@H]2O[C@H](CO)[C@@H](O)[C@H](O)[C@H]2O)cc(OC)c1O
inactive: outcome [1] | max response [2] -10.1% | max response [3] 3.15% | outcome [4] | outcome [5] inactive [at 17.4 µM] | Potency [6] | Potency [7] | outcome [8] | Potency [9] | Potency [10] | Potency [11] | Potency [12] | Potency [13] | Potency [14]

COC(=O)C1=CO[C@@H](O[C@@H]2O[C@H](CO)[C@@H](O)[C@H](O)[C@H]2O)[C@@H]2[C@@H](CO)[C@@H](O)C(O)[C@H]12 (some centres undefined)
inactive: outcome [1] | outcome [2] | outcome [3] | max response [4] 1.79% | outcome [15] inactive [at 17.4 µM] | Potency [6] | Potency [7] | outcome [8] | Potency [9] | Potency [10] | Potency [11] | Potency [12] | Potency [13] | Potency [14]

O=C(OC[C@H]1O[C@@H](Oc2ccccc2CO)[C@H](O)[C@@H](O)[C@@H]1O)c1ccccc1
inactive: max response [1] -0.775% | max response [2] 0.855% | max response [3] 3.27% | outcome [4] | Potency [6] | Potency [7] | outcome [8] | Potency [9] | Potency [10] | Potency [11] | Potency [12] | Potency [13] | Potency [14]

CC1(C)CC[C@]2(C(=O)O[C@@H]3O[C@H](CO)[C@@H](O)[C@H](O)[C@H]3O)CC[C@]3(C)C(=CCC4[C@@]5(C)CC[C@H](O[C@@H]6O[C@H](C(=O)O)[C@@H](O[C@@H]7O[C@H](CO)[C@@H](O)[C@H](O)[C@H]7O)[C@H](O)[C@H]6O)C(C)(C)C5CC[C@]43C)C2C1 (some centres undefined)
inactive: max response [1] -9.08% | outcome [2] | outcome [3] | max response [4] 3.38% | outcome [15] inactive [at 9.27 µM] | activity change, negative = cytotoxicity [6] -1.25% [at 11.6 µM] | activity change, negative = cytotoxicity [7] 6.34% [at 11.6 µM] | activity change, negative = cytotoxicity [8] 0.127% [at 11.6 µM] | activity change, negative = cytotoxicity [9] -4.47% [at 11.6 µM] | activity change, negative = cytotoxicity [10] 6.83% [at 11.6 µM] | activity change, negative = cytotoxicity [11] 3.96% [at 11.6 µM] | activity change, negative = cytotoxicity [12] -0.8% [at 11.6 µM] | activity change, negative = cytotoxicity [13] 3.65% [at 11.6 µM] | activity change, negative = cytotoxicity [14] 12% [at 11.6 µM]
